# Source: PubChem BioAssay (National Center for Advancing Translational Sciences (NCATS))
# D2 antagonist – D2 dopamine receptor (human) antagonism | P14416 | HEK293 TREx D2 cells, calcium flux, dopamine EC80 | inhibition, % at 10 µM | 340,000 compounds, 2% hits | AID 485344; in the data active means inhibition above about 30%; inactive means below that, where a call was filed
#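 Antagonism is scored as inhibition of an EC80 dopamine-evoked calcium signal in a force-coupled, tetracycline-inducible HEK293 T-REx D2 line, with compound present 180 s before agonist.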
# D2 ag-1 – human D2 receptor agonism in beta-arrestin assay; DiscoveRx PathHunter D2 beta-arrestin, luminescence, 90 min; 100% = 57 uM dopamine signal; activation, % (test concentration not listed); 360,000 compounds, 0.084% hits; AID 624465; in the data active means activation above about 40%; inconclusive means between about 15% and that limit
#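 Agonist mode: compounds alone added to overnight-plated D2 PathHunter cells for 90 min at 37 C, with 57 uM final dopamine (EC100) defining full response. Beta-arrestin recruitment detected by chemiluminescent reagent, read after 1 h at ambient temperature.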
# D2 ag-2 – agonists of human D2 dopamine receptor. HEK293 T-REx D2 cells, calcium flux agonist mode. activation, % at 2 µM. 340,000 compounds, 0.53% hits. AID 485358;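 active means activation over 3 SD above normal in the single-dose calcium agonist read, cut at about 30% in these data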
#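 Agonism is scored from calcium flux in a force-coupled, inducible HEK293 cell line expressing D2, read kinetically for 180 s after compound addition against dopamine controls.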
# D2 PAM-1 – positive allosteric modulators of human D2 dopamine receptor; P14416; HEK293 T-REx D2, calcium flux, EC20 dopamine potentiation; potentiation, % at 10 µM; 340,000 compounds, 0.34% hits;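 active means potentiation over 3 SD above the plate norm, cut at about 30% in these data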
#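 Tetracycline-induced Hek293 Trex D2 cells, force-coupled to calcium, loaded with no-wash calcium dye. Compound added with 180 s kinetic read for agonism, then EC20 dopamine and a further 180 s read for potentiation.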
# D2 PAM-2 – positive allosteric modulators of human D2 dopamine receptor; P14416; DiscoveRx D2 beta-arrestin cells, luminescence, 90 min; 100% = 57 uM dopamine signal; potentiation, % (test concentration not listed); 360,000 compounds, 0.23% hits; AID 624464; in the data active means potentiation above about 50%; inconclusive means mostly about 30% to 49%
#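 PathHunter beta-arrestin assay in DiscoveRx D2 cells. Compounds were added with an EC20 of dopamine (50 nM final) for 90 min at 37 deg C. Luminescence was read 1 h after detection reagent, with 57 uM dopamine as the EC100 control.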
# D3 ag – D3 receptor agonism confirmed, beta-arrestin readout | Potency, µM (titrated, usually from 76.9 µM), most hits filed as activators | DiscoveRx D3 beta-arrestin cells, luminescence, 90 min | shares compounds with D2 ag-2 | 2,300 compounds, 4% hits; further: nearly all actives have a fitted effect of over 70% in size
# Target sequence (P35462 whole entry, looked up): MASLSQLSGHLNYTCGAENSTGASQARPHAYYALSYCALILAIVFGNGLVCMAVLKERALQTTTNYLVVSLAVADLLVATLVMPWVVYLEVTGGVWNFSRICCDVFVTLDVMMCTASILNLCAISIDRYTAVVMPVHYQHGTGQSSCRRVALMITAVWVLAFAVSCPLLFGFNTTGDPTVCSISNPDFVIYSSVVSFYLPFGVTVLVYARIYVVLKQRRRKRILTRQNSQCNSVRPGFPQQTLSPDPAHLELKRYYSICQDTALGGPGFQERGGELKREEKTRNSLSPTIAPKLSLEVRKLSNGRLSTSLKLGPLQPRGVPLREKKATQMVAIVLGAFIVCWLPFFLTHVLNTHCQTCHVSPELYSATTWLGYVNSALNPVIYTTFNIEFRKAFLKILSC
# D2 ag-3 – activates human D2 dopamine receptor in D3 counterscreen. Potency, µM (titrated, usually from 76.9 µM), usual class: activators. 2,300 compounds, 5.9% hits. shares compounds with D2 ag-2. DiscoveRx PathHunter D2 beta-arrestin, luminescence, 90 min; response scale: percent relative to full dopamine signal. AID 720507; further: nearly all actives have a fitted effect of over 70% in size
# Numbers stand for hits; 0 = inactive; ? = inconclusive; - = not tested or not shown. Most compounds without a hit are left out; they make up all but 2.4% or so of the library. Unless noted, the call rests on the fitted dose curve; in most records, active means well fitted activation curve with a large enough effect; inconclusive means small, poorly fitted or top-dose-only effect; inactive means flat fitted curve, though single readings scatter.
SMILES,D2 antagonist,D2 ag-1,D2 ag-2,D2 PAM-1,D2 PAM-2,D3 ag,D2 ag-3
O=C(CCC1CCCC1)N1CCC(N2CCN(c3ccccc3)CC2)CC1,77,0,53,0,0,0,0
COc1cccc2cc(C(C)N(CCCN3CCOCC3)C(=S)Nc3ccc(C)c(C)c3)oc12 (stereo unspecified),0,0,0,0,0,-,-
CC(CCc1ccccc1)NC(=O)COC(=O)c1ccc(S(C)(=O)=O)c([N+](=O)[O-])c1 (stereo unspecified),0,0,0,0,0,-,-
CC(=O)c1cccc(CN2CCCC(N3CCN(c4ccccc4F)CC3)C2)c1 (stereo unspecified),-,0,-,0,0,0,?
C[C@@H]1NS(=O)(=O)[C@H]2C[C@@H]3C=C[C@]2(O3)[C@H]1OC(=O)Nc1ccc(C(F)(F)F)cc1[N+](=O)[O-],0,0,0,0,0,0,0
Cc1ccc(CNC(=O)c2cccc3c2C(=O)c2ccc(N4CCOCC4)cc2S3(=O)=O)cc1,0,0,0,0,0,0,0
CC(=O)COC(=O)C1CCN(S(=O)(=O)c2cc([N+](=O)[O-])ccc2Cl)CC1,0,0,0,0,0,-,-
CCc1ccc(OCC(=O)NCC(c2ccc(OC)cc2)N2CCOCC2)cc1 (stereo unspecified),-,-,0,0,-,-,-
c1ccc(N2CCN(C3CCSC3)CC2)cc1 (stereo unspecified),0,0,41,0,0,0,0
COc1cc(-c2csc(C)n2)ccc1O,0,0,0,0,0,-,-
Cc1cc(OCC(=O)Nc2cnn(CCCC(=O)O)c2)ccc1[N+](=O)[O-],0,0,0,0,0,-,-
Cc1ccc(Cl)cc1NC(=O)COC(=O)c1ccccc1O,0,0,0,0,0,-,-
FCCCOc1ccc(CN2CCN(c3ccccc3F)CC2)cc1,-,0,-,0,0,?,?
CC#CCC(CC#CC)c1nc2ccccc2c(=O)n1N,0,0,0,0,0,0,0
O=C(CN1CCN(c2ccccc2)CC1)c1ccc2cc[nH]c2c1,90,0,84,0,0,0,0
Cc1ccc(C)c(Nc2nc(-c3ccccc3)c3cc(Br)ccc3n2)c1,-,-,0,0,-,-,-
CC(=O)c1ccc(NC(=O)CN2CCN(c3ncccn3)CC2)cc1,77,47,74,0,0,?,?
CC(=O)Nc1ccc(S(=O)(=O)N(C)c2ccc(OCC(=O)Nc3ccccc3C(C)=O)cc2)cc1,0,0,0,0,0,-,-
CC(C)N(C(=O)Nc1ccc2nsnc2c1)C(C)C,0,0,53,0,0,?,0
O=C(NCCCN1CCCC1=O)c1ccc(NS(=O)(=O)c2ccc(F)cc2)cc1,0,0,0,0,0,0,0
CCC(C(=O)NCCCN(CC)CC)n1ncn2c(cc3occc32)c1=O (stereo unspecified),-,-,0,0,-,-,-
CC(=O)c1cc(-c2ccc(F)cc2)n(CCC(=O)Nc2nc3c(C)cccc3s2)c1C,-,-,0,0,-,-,-
O=C(O)C1CCCC2CN3CCc4c([nH]c5ccccc45)C3C(O)C21 (stereo unspecified),57,?,0,0,0,0,?
Cn1c(CC(=O)NNC(=O)c2ccc(F)cc2Cl)nc2ccccc21,0,0,0,0,0,-,-
CCOc1ccc(CCNC(=O)c2cn(CC)c3ccc(S(=O)(=O)N4CCc5ccccc5C4)cc3c2=O)cc1OCC,-,-,0,0,-,-,-
SMILES,D2 antagonist,D2 ag-1,D2 ag-2,D2 PAM-1,D2 PAM-2,D3 ag,D2 ag-3
CC(C)N=c1scc(-c2ccco2)n1/N=C/c1ccc(O)c(O)c1,0,0,0,0,0,-,-
Cc1c(Cl)cccc1NC(=O)CSC(C)c1nc2ccccc2c(=O)[nH]1 (stereo unspecified),0,0,0,0,0,0,0
CN(Cc1ccccc1)CC(O)COc1ccc(CNCCOc2cccnc2)cc1 (stereo unspecified),83,?,56,0,0,1.4µM,0
Cc1ccc(C)c(NS(=O)(=O)c2ccc3c(c2)n(C)c(=O)n3C)c1,-,-,0,0,-,-,-
Cc1cc(C)cc(OCC(O)CN2CCN(C(=O)c3ccco3)CC2)c1 (stereo unspecified),35,0,61,0,0,0,0
CCOc1ccc(OCC)c(NS(=O)(=O)c2c(C(=O)N3CCCCCC3)c(C)n(C)c2C)c1,-,-,-,0,-,-,-
CCC(=O)c1ccc(OCC(O)CN2CCN(c3ccc(F)cc3)CC2)cc1 (stereo unspecified),30.6,0,0,0,0,?,0
S=C(Nc1ccccc1)N1CCN(c2ccccn2)CC1,0,0,45,0,0,0,0
NC[C@H](Cc1ccccc1)NCCCCC1CCCCC1,0,0,33,0,0,0,0
O=C(Nc1cccc(Cl)c1)c1nc[nH]c1C(=O)NCc1ccccc1,0,0,0,0,0,0,0
COCCN=c1scc(-c2ccco2)n1/N=C/c1ccc(O)c(O)c1O,77,70,68,0,88,35µM,35µM
Cc1cc(C)cc(OCC(=O)NCC2(N(C)C)CCCCC2)c1,-,-,0,0,-,-,-
CCc1cccc(NC(=O)CCS(=O)(=O)c2ccc(C)cc2)c1,-,-,-,0,-,-,-
CCOC(=O)C1CCN(Cc2cn(C)nc2-c2ccc(Oc3ccccc3)cc2)CC1,0,0,0,0,0,0,0
CCOC(=O)C1(CCOc2ccccc2)CCN(Cc2cccn2-c2ncccn2)CC1,0,0,0,0,0,0,0
COc1ccccc1NC(=O)C1=C(C)Nc2nnnn2C1c1ccc(C(F)(F)F)cc1 (stereo unspecified),-,-,0,0,-,-,-
O=C(Nc1ccn(CC(=O)N2CCN(c3ccccn3)CC2)c(=O)n1)OCc1ccccc1,0,0,0,0,0,0,0
CCOC(=O)CSc1nc2c(sc3ccccc32)c(=O)n1Cc1ccc(OC)cc1,-,-,-,0,-,-,-
CNC(C)C(=O)NC(C(=O)N1CCCC1C(=O)NNc1ccccc1)C(C)C (stereo unspecified),0,0,0,0,0,0,0
Cc1cc(Cl)ccc1Oc1ncc(CN2CCN(c3ccccc3)CC2)s1,84,?,65,0,0,?,32µM
CC(C)(C)OC(=O)N1CCN(C(=O)c2[nH]cnc2C(=O)NCc2ccccc2)CC1,0,0,0,0,0,0,0
COc1ccc(NC(=O)C(=O)NCCN2CCN(C(=O)c3ccco3)CC2)cc1,0,0,39,0,0,5µM,0
Cc1ccc(/C([O-])=C(/C(=S)NCc2ccccc2)[n+]2ccccc2)cc1[N+](=O)[O-],0,0,31,0,0,0,0
O=C(O)[C@@H]1[C@H]2C[C@H]3c4[nH]c5ccccc5c4CCN3C[C@@H]2CC[C@@H]1O,68,0,41,0,0,0,?
Cc1ccc(S(=O)(=O)N(C)C)cc1NC(=O)COC(=O)CN1C(=O)c2ccccc2C1=O,0,0,0,0,0,0,0
